This is a sample that favours compounds with a hit; in the whole collection about 2.2% have one here.
APP transl inh = APP translation inhibition. SH-SY5Y APP 5'UTR-luciferase reporter, luminescence. 190,000 tested, 0.82% active. inhibition, % at 2 µM. AID 1285;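 active means inhibition above a set limit, derived from the sample mean plus 3 SD, cut at about 45% in these data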
IEC-6 cytotox = counter-screen for KLF5 inhibitors: cytotoxicity in IEC-6 cells; IEC-6 cytotoxicity, luminescence viability; inhibition, % at 5 µM; 290,000 tested, 0.78% active; AID 1825; in the data active means inhibition above about 22%;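 further: 0% = plate median of test compound wells and 100% = cytotoxic reference compound wells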
BaF3 tox = counter-screen for JAK2V617F inhibitors: parental Ba/F3 viability inhibitors; 220,000 tested, 1.1% active; CellTiter-Glo ATP luminescence; inhibition, % at 5.6 µM; AID 1486;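 active means inhibition above a per-campaign cutoff, the mean inhibition of all tested compounds plus 3 SD, cut at about 27% in these data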;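 further: 0% = DMSO wells and 100% = JAK Inhibitor I control wells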
KLF5 inhibitor = inhibitors of KLF5 expression | inhibition, % at 5 µM | 290,000 tested, 0.23% active | DLD-1 KLF5 promoter-luciferase reporter, luminescence;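 active means inhibition above a per-plate limit of that plate's mean compound inhibition plus 3 SD, cut at about 60% in these data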;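 further: 0% = DMSO wells and 100% = LY294002 at 200 µM; higher means less KLF5 promoter-driven luciferase light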
aSyn 5UTR inh = MLPCN primary screen, SNCA 5' untranslated region | alpha-synuclein 5'UTR reporter, inhibitor activity | inhibition, % (tested at 7.5 µM) | 300,000 tested, 0.82% active; in the data active means inhibition above about 60%;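 further: H4 neuroglioblastoma cells stably carrying SNCA 5'UTR luciferase fusion; 0% = DMSO wells and 100% = positive control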
Ba/F3 V617F tox = loss of viability in JAK2V617F-driven Ba/F3 cells | AID 1446 | 220,000 tested, 1.1% active | Ba/F3 EpoR-JAK2V617F viability, ATP luminescence | inhibition, % at 5.6 µM;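 active means inhibition above the campaign mean plus 3 SD over all tested compounds, cut at about 24% in these data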;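 further: cytokine-independent growth of Ba/F3 cells driven by EpoR plus mutant JAK2; 0% = DMSO-treated cells and 100% = JAK inhibitor I control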
* = called active by the depositor; ? = inconclusive; . = not tested or not shown.

SMILES | APP transl inh | IEC-6 cytotox | BaF3 tox | KLF5 inhibitor | aSyn 5UTR inh | Ba/F3 V617F tox
O=C(O)c1ccc2c(c1)C(=O)N(c1cc([N+](=O)[O-])ccn1)C2=O | . | -8.2 | . | -20.4 | 13.0 | .
Cc1ccc(NC2=C(Cl)C(=O)c3ccccc3C2=O)cc1 | 95.9* | 1.8 | 4.0 | -9.3 | ? | 2.7
Cc1ccccc1C[n+]1cccc2ccccc21 | . | . | . | . | -18.8 | .
Cc1cc(C(=O)COC(=O)CCc2nc3ccccc3c(=O)[nH]2)c(C)n1CC1CCCO1 (centres undefined) | . | -4.1 | -7.1 | -13.0 | -4.3 | -1.1
COc1ccc(C(=O)Nc2cccc(C(=O)N/N=C/c3ccc(OC)cc3OC)c2)cc1 | . | 10.5 | . | -29.4 | 83.2* | .
C1CCC(c2nn3c(-c4n[nH]c5c4CCC5)nnc3s2)CC1 | 11.4 | -4.4 | 6.8 | -20.6 | ? | 3.6
COc1ccc(NC(=O)NC(=O)c2ccccc2)cc1 | . | 0.5 | . | -151.8 | -221.1 | .
COc1ccc(CCNC(=O)c2nonc2N)cc1OC | -21.8 | -2.6 | 69.5* | -17.9 | -6.4 | -2.4
CC1=[N+](C)c2ccc3ccccc3c2C1(C)C | 12.2 | -4.4 | 54.1* | -19.8 | 1.5 | 53.4*
OCCN1CCN(C(c2cccs2)c2ccc3cccnc3c2O)CC1 (centres undefined) | 17.9 | 49.6* | 85.6* | 83.0* | . | 100.1*
COc1ccc(Cn2c(O)c(C=Nc3ccccc3C(=O)O)c3ccccc3c2=O)cc1 | . | 2.4 | -1.9 | -44.7 | 2.0 | 3.8
OCCC1CN(Cc2cnc(-c3ccc(Cl)cc3)nc2)CCN1C1CCCC1 (centres undefined) | . | -0.7 | 5.5 | 5.1 | -15.2 | -2.9
CC(=O)c1sc2c(c1OC(=O)c1ccc(Cl)cc1Cl)c(=O)n(-c1ccccc1)c(=S)n2-c1ccccc1 | . | -1.1 | 2.4 | 9.1 | 100.6* | 5.1
Cc1ccc(-c2csc(Nc3ccccn3)n2)cc1 | . | 1.5 | . | -8.9 | -27.3 | .
COc1ccc(CCN(C)C(=O)c2c(C)nn(-c3ccccc3)c2C)cc1OC | . | 0.6 | . | -1.5 | -1.4 | .
CCOc1nc(-c2ccccc2)c2cc(Br)ccc2n1 | . | 0.3 | . | 3.4 | 40.5 | .
CCn1c2ccccc2c2cc(NC(=O)COc3ccccc3OC)ccc21 | 35.6 | 12.8 | 9.8 | -12.5 | 24.4 | 4.3
Cc1[nH]n(-c2ccccc2)c(=O)c1N=Nc1ccccc1O | 57.5* | 0.5 | 13.2 | 7.9 | ? | 0.2
Cc1cc(=O)[nH]c(N/N=C/c2ccccn2)n1 | 64.9* | 1.6 | 2.4 | -33.1 | 73.8* | 10.3
CCOc1cccc2sc(N(CCCN(C)C)C(=O)c3ccc(S(=O)(=O)N(CC)Cc4ccccc4)cc3)nc12 | . | -6.0 | . | -11.7 | 70.8* | .
Cc1ccc(Sc2ccc(NC(=O)CCl)cc2)cc1C | 23.7 | 17.6 | 11.9 | -13.4 | 44.1 | 8.5
Cc1ccc(-c2cc3c(nn2)-c2ccccc2C3=O)cc1 | . | 11.2 | 2.3 | -41.1 | 86.5* | 6.3
O=S(=O)(Nc1nc2ccccc2nc1N1CCc2ccccc2C1)c1ccc(Cl)cc1 | -21.2 | -4.7 | -0.3 | -12.7 | 86.2* | -2.5
O=C(COc1ccccc1)N=C1SC2CS(=O)(=O)CC2N1c1ccc(F)cc1F (centres undefined) | . | 5.9 | . | -1.7 | 20.9 | .
COC(=O)N(C)c1nc2ccccc2s1 | -17.4 | 4.4 | 6.6 | -13.6 | -76.9 | 4.4
SMILES | APP transl inh | IEC-6 cytotox | BaF3 tox | KLF5 inhibitor | aSyn 5UTR inh | Ba/F3 V617F tox
CNC(=S)N/N=C/c1cc(Br)c(OCc2ccncc2)c(OC)c1 | . | 2.1 | . | -26.4 | 30.3 | .
Cc1nc2ccccc2c(=O)n1-c1ccc(F)c(NS(=O)(=O)c2ccccc2F)c1 | . | . | . | . | 10.9 | .
Cc1cc(N/N=C/c2ccccc2O)c2ccccc2n1 | . | -4.1 | . | -55.6 | -113.5 | .
Cc1ccc[n+](CC(=O)/C=C2\N(C)c3ccccc3C2(C)C)c1 | 14.8 | 6.3 | 53.8* | 6.4 | -5.7 | 51.1*
COc1ccc(C(=O)NCCS(=O)(=O)N2CCCC2)cc1 | . | . | . | . | -25.1 | .
O=C(OCc1ccc([N+](=O)[O-])cc1)c1cc(=O)c2ccccc2o1 | . | -6.7 | . | -23.4 | -8.2 | .
CCCCN1C(C)=CC(=C2C(=O)c3ccccc3C2=O)C=C1C | -180.5 | 7.9 | 4.2 | -103.6 | 46.4 | 1.8
COc1ccccc1N1CCN(CCCn2c(=S)[nH]c3ccccc3c2=O)CC1 | . | 7.7 | . | -23.9 | -1.7 | .
Cc1ccc(/C=C2\SC(=S)N(CCC(=O)NNC(=O)c3ccccc3O)C2=O)cc1 | . | -1.2 | . | 4.8 | 33.8 | .
CC(CNC(=O)C1CCCN(S(=O)(=O)N2CCOCC2)C1)c1ccccc1 (centres undefined) | . | 1.0 | . | -8.9 | 7.2 | .
Cc1ccccc1-n1nc2c(c1NC(=O)C1CCCC1)CS(=O)(=O)C2 | . | -3.5 | . | -8.8 | 31.1 | .
CCS(=O)(=O)N1Cc2ccccc2CC1C(=O)Nc1cccc(C)c1 (centres undefined) | -8.1 | 0.5 | 37.6* | -41.4 | -102.4 | 2.7
CCOC(=O)c1c(C)[nH]c(C(=O)N/N=C/c2ccc(Br)cc2)c1C | 94.7* | 85.1* | 77.8* | 72.2* | 39.5 | 73.1*
Brc1ccc(C=Nc2ccc(Nc3ccccc3)cc2)s1 | 45.2* | 7.3 | 8.2 | 3.6 | 12.8 | 2.2
Cc1ccc(-c2nc(-c3ccccc3)no2)c(Cl)c1 | -166.4 | -1.8 | 2.7 | -148.7 | 95.5* | -2.3
COc1cc(OC)cc(C(=O)NNC(=O)c2ccccn2)c1 | 37.8 | 8.8 | -2.2 | 13.6 | 72.7* | -2.6
O=S(=O)(c1ccc(NC(=S)NCc2cccnc2)cc1)N1CCCCC1 | . | 4.2 | -6.6 | 14.5 | 86.4* | 18.7
COc1ccccc1CN(C)C(=O)c1sccc1-c1ccccc1 | . | 8.0 | . | -27.7 | 25.9 | .
COc1cccc2c1-c1c(O)cccc1C2=O | . | 1.9 | . | 0.6 | 3.8 | .
O=C(N/N=C/c1ccc([N+](=O)[O-])s1)c1cccc(Br)c1 | 23.5 | 12.5 | 9.7 | -1.4 | 67.4* | 5.8
CCOC(=O)c1[nH]cnc1N=Nc1c(O)ccc2ccccc12 | 52.5* | -5.1 | 5.8 | -39.2 | 90.6* | 0.4
C=CCn1cccc(/C=C/C(=O)c2ccc(C(C)(C)C)cc2)c1=S | 14.1 | -0.3 | 45.7* | -7.5 | -74.4 | 9.8
O=C(O)C[C@H](O)C[C@H](O)/C=C/c1c(C2CC2)nc2ccccc2c1-c1ccc(F)cc1 | . | . | . | . | 103.7* | .
CCOc1ccc(NC2=C(OC)C(=O)c3ccccc3C2=O)cc1 | 7.0 | -2.2 | 10.5 | -22.0 | -94.4 | -1.0
Cc1ccc2cc(CN(Cc3ccco3)S(=O)(=O)c3c(C)ccc4nsnc34)c(=O)[nH]c2c1 | 0.9 | 4.1 | 5.3 | 26.5 | 48.3 | 2.8
CC(=O)c1cccc(S(=O)(=O)N2CCC(C(=O)O)(c3ccccc3)CC2)c1 | . | 0.5 | . | -0.3 | 17.4 | .
COc1cc(NC(=O)c2ccccc2)ccc1NC(=O)c1cc2ccccc2o1 | . | -6.2 | . | -32.0 | -9.7 | .
Cc1sc2ncnc(N/N=C/c3ccccc3O)c2c1C | 76.8* | 8.4 | 2.2 | 16.9 | 105.8* | -5.7

High-throughput results as filed in PubChem.
